Measurements from the supplement of paper PMC10849652.
The full data set covers some 8,800 targets. This sample favours those with a hit. About 0.5% of all pairs of compound and target were hits.

What was measured:
Test in all cases: log2 fold change, soluble protein after heating vs DMSO (PISA); higher = thermal stabilisation; K562 lysate, 10 uM; active = over 0.2 and 3.5 SD of the protein, either way, in both replicates (recomputed)
[1] = compound: C1=CC=C(C=C1)[C@H](COC2=CC3=C(C=C2)NC(=O)N3)NC(=O)C4=CC=CN(C4=O)CC5=CC(=C(C=C5)F)F
Outline: (§1)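 Dounce homogenisation of K562 pellets in PBS pH 7.4 with 1 mM MgCl2 produced a crude extract, used at 1 mg/mL protein. Exposure to 10 μM compound lasted 30 min, and aliquots were then heated for 3 min across 48°C-58°C, pooled and brought to 0.5% NP-40 at 4°C. The supernatant after 21,000xg for 90 min was quantified by TMTpro 16plex LC-MS/MS with channel sums equalised. Duplicate values are given as log-two fold change in thermal stability relative to solvent controls.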

[2] = compound: CC1=C(SC2=C1C(=N[C@H](C3=NN=C(N32)C)CC(=O)N)C4=CC=C(C=C4)Cl)C
Outline: as §1

[3] = compound: CC1=C2C(=CC=C1)N=C(N(C2=O)C3=CC=CC=C3C)CN4C=NC5=C(N=CN=C54)N
Outline: as §1

[4] = compound: Cc1sc2c(c1C)C(c1ccc(Cl)cc1)=N[C@@H](CC(=O)OC(C)(C)C)c1nnc(C)n1-2
Outline: as §1

[5] = compound: c1ccc([C@@H]2C[C@H]2NC2CCNCC2)cc1
Outline: as §1

Measured: log2 fold change

CIC (UniProt I3L1Q4)
inactive: [1] 0.006 | [2] 0.225

CNDP2 (UniProt Q96KP4)
inactive: [1] 0.017 | [2] 0.017 | [3] -0.022 | [4] -0.006 | [5] -0.145

CNOT4 isoform 6 (UniProt O95628)
inactive: [1] -0.042 | [2] -0.02 | [3] -0.028 | [4] 0.051 | [5] -0.004

CHEK2 (UniProt O96017)
inactive: [1] -0.02 | [2] -0.041 | [3] -0.016 | [4] 0.006 | [5] 0.014

CTPS1 (UniProt P17812)
inactive: [1] -0.02 | [2] -0.013 | [3] -0.029 | [4] -0.014 | [5] 0.023

CSPP1 (UniProt Q1MSJ5)
inactive: [1] -0.082 | [2] 0.001 | [3] 0.051 | [4] -0.008 | [5] -0.028

DHCR7 (UniProt Q9UBM7)
inactive: [1] -0.107 | [2] 0.028 | [3] -0.031 | [4] -0.045 | [5] 0.091

CNIH4 (UniProt Q9P003)
inactive: [1] -0.355 | [2] -0.301 | [3] -0.017 | [4] 0.11

DES (UniProt P17661)
inactive: [1] 0 | [2] 0.05 | [3] 0.062 | [4] -0.219 | [5] -0.131

CUX1 isoform 3 (UniProt P39880)
inactive: [1] -0.001 | [2] 0.024 | [3] 0.031 | [4] 0.025 | [5] 0.03

DMAC2L (UniProt Q99766)
inactive: [1] -0.031 | [2] -0.048 | [3] 0.057 | [4] -0.005 | [5] -0.061

COG4 (UniProt Q9H9E3)
inactive: [1] 0.005 | [2] 0.034 | [3] 0.096 | [4] -0.036 | [5] 0.011

DIAPH3 (UniProt Q9NSV4)
inactive: [1] -0.09 | [2] 0.017 | [3] -0.035 | [4] 0.099 | [5] 0.195

CSNK1E (UniProt P49674)
inactive: [1] -0.004 | [2] -0.072 | [3] -0.031 | [4] 0.031 | [5] -0.005

CMPK2 (UniProt Q5EBM0)
inactive: [1] 0.008 | [2] 0.091 | [3] -0.024 | [4] 0.039 | [5] -0.098

COL6A5 (UniProt A8TX70)
Sequence of UniProt A8TX70 (A8TX70 whole entry, looked up): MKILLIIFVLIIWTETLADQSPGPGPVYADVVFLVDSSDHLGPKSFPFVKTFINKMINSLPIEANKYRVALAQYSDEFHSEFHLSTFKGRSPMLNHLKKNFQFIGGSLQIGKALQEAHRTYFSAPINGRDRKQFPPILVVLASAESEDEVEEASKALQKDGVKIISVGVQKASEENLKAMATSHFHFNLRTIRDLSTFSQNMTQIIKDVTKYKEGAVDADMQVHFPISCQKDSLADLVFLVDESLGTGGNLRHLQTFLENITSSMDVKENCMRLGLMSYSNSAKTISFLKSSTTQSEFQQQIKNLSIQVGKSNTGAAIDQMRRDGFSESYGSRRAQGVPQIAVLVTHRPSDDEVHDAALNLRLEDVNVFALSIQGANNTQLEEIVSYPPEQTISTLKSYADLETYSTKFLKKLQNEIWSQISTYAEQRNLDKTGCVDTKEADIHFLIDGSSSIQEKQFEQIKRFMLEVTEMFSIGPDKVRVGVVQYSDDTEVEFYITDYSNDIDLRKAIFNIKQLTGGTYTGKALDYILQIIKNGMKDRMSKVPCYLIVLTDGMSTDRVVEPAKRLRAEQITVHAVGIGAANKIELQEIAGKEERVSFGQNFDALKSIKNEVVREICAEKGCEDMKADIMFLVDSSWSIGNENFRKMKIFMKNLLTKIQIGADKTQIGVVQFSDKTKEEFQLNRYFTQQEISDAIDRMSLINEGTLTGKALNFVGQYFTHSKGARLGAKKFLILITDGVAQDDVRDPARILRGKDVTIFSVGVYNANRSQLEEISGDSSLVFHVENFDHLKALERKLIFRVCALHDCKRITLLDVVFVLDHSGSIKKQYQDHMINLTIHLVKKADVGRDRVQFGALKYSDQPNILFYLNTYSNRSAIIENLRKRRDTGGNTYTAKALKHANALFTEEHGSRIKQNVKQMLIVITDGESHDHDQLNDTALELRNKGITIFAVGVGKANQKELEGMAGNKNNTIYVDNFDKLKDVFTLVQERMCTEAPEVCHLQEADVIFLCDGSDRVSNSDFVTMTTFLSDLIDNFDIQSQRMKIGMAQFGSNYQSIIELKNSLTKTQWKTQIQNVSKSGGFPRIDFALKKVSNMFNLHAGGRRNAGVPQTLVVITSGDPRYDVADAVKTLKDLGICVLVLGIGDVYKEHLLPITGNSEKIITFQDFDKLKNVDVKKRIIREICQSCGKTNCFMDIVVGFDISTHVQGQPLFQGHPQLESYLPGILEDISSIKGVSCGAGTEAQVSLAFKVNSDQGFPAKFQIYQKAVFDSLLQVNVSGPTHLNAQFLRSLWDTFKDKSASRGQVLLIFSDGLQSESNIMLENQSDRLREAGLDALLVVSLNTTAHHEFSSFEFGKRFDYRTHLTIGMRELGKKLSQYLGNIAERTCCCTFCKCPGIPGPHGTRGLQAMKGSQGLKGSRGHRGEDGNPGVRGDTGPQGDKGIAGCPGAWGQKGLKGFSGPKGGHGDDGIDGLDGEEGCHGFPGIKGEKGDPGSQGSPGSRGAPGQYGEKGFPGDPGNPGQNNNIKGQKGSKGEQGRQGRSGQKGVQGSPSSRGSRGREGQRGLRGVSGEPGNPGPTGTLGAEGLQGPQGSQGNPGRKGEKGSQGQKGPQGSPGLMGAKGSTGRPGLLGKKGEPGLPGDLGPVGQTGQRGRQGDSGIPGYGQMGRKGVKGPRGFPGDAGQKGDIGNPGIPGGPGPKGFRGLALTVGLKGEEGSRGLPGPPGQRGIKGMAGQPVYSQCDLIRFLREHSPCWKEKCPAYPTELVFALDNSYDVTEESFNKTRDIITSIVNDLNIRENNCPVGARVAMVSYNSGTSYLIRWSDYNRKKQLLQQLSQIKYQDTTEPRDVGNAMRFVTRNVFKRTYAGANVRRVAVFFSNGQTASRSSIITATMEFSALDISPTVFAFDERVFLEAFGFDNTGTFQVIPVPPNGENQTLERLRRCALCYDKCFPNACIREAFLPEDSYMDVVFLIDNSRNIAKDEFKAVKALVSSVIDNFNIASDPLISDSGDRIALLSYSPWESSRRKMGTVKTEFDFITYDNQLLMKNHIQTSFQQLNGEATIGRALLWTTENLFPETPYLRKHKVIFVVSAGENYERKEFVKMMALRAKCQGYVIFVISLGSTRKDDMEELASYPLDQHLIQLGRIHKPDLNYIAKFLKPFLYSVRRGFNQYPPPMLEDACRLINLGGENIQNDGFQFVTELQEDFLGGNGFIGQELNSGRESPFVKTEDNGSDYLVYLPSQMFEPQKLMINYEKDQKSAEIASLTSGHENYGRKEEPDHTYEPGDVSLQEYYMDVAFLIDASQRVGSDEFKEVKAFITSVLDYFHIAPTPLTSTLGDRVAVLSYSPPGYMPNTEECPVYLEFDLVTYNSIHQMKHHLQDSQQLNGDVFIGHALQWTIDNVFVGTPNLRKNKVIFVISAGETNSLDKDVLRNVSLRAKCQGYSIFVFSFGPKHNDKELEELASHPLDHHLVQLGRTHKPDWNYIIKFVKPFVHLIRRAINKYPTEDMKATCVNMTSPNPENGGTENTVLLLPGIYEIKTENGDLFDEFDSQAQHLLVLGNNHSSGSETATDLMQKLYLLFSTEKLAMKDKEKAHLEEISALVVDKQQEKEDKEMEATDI
inactive: [1] 0.025 | [2] 0.052 | [3] 0.089 | [4] -0.061 | [5] -0.545

CNOT2 (UniProt Q9NZN8)
inactive: [1] 0.019 | [2] -0.016 | [3] -0.019 | [4] -0.004 | [5] 0.008

CMTM3 (UniProt Q96MX0)
inactive: [1] 0.058 | [2] -0.097 | [3] -0.018 | [4] 0.015 | [5] -0.024

CIP2A (UniProt Q8TCG1)
inactive: [1] -0.03 | [2] -0.002 | [3] -0.008 | [4] -0.021 | [5] 0.018

CIAO2A (UniProt Q9H5X1)
inactive: [1] -0.049 | [2] 0.062 | [3] 0.023 | [4] -0.032 | [5] 0.064

DFFB (UniProt O76075)
inactive: [1] 0.06 | [2] -0.057 | [3] 0.061 | [4] -0.032 | [5] 0.081

DPH5 isoform 5 (UniProt Q9H2P9)
inactive: [1] 0.047 | [2] -0.024 | [3] 0.021 | [4] -0.144 | [5] -0.118

CLASP2 isoform 3 (UniProt O75122)
inactive: [1] 0.002 | [2] -0.028 | [3] 0.079 | [4] -0.003 | [5] -0.061

CKAP2 (UniProt Q8WWK9)
inactive: [1] 0.052 | [2] 0.066 | [3] 0.001 | [4] -0.003 | [5] -0.021

CLUH (UniProt O75153)
inactive: [1] 0.03 | [2] 0.008 | [3] 0.021 | [4] -0.02 | [5] -0.058

CLP1 (UniProt Q92989)
inactive: [1] -0.023 | [2] -0.002 | [3] -0.023 | [4] 0.026 | [5] -0.1

CMIP (UniProt Q8IY22)
inactive: [1] -0.012 | [2] -0.006 | [3] -0.002 | [4] -0.029 | [5] 0.032

DLG3 isoform 2 (UniProt Q92796)
inactive: [1] 0 | [2] -0.082 | [3] -0.085 | [4] 0.019 | [5] 0.048

CORO7 isoform 3 (UniProt P57737)
inactive: [1] -0.003 | [2] -0.006 | [3] 0.033 | [4] 0.018 | [5] 0.036

CTPS2 (UniProt Q9NRF8)
inactive: [1] -0.001 | [2] -0.009 | [3] -0.008 | [4] 0.004 | [5] 0

DEF6 (UniProt Q9H4E7)
Sequence of UniProt Q9H4E7 (Q9H4E7 whole entry, looked up): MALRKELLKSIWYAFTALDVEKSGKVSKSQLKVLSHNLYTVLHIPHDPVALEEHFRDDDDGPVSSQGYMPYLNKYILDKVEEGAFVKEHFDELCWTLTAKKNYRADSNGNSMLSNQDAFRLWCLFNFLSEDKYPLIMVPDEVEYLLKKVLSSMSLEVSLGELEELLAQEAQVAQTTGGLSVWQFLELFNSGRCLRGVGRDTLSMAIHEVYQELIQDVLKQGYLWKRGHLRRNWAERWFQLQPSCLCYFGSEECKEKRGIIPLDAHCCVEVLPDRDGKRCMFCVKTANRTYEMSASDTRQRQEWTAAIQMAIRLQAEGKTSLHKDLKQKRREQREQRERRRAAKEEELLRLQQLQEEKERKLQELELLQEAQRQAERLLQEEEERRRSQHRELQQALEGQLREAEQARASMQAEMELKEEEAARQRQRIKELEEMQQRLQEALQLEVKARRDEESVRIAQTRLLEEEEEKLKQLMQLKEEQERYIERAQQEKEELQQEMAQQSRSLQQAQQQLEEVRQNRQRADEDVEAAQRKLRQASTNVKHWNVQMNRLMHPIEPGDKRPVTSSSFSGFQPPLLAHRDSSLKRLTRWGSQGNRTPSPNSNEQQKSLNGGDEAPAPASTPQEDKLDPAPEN
inactive: [1] -0.061 | [2] -0.05 | [3] -0.027 | [4] 0.036 | [5] -0.037

DERA (UniProt Q9Y315)
inactive: [1] 0.025 | [2] 0.012 | [3] -0.051 | [4] 0.061 | [5] 0.209

DNAJC1 (UniProt Q96KC8)
inactive: [1] -0.113 | [2] -0.021 | [3] 0.039 | [4] -0.011 | [5] 0.021

DDX54 isoform 2 (UniProt Q8TDD1)
inactive: [1] -0.131 | [2] 0.041 | [3] 0.09 | [4] 0.052 | [5] 0.008

DCTN1 (UniProt Q14203)
inactive: [1] -0.018 | [2] -0.017 | [3] -0.009 | [4] 0 | [5] 0.034

DHRS1 (UniProt Q96LJ7)
inactive: [1] 0.15 | [2] -0.103 | [3] -0.015 | [4] 0.029 | [5] -0.107

DDA1 (UniProt Q9BW61)
inactive: [1] 0.073 | [2] 0.024 | [3] -0.016 | [4] -0.003 | [5] 0.029

COG3 (UniProt Q96JB2)
Sequence of UniProt Q96JB2 (Q96JB2 whole entry, looked up): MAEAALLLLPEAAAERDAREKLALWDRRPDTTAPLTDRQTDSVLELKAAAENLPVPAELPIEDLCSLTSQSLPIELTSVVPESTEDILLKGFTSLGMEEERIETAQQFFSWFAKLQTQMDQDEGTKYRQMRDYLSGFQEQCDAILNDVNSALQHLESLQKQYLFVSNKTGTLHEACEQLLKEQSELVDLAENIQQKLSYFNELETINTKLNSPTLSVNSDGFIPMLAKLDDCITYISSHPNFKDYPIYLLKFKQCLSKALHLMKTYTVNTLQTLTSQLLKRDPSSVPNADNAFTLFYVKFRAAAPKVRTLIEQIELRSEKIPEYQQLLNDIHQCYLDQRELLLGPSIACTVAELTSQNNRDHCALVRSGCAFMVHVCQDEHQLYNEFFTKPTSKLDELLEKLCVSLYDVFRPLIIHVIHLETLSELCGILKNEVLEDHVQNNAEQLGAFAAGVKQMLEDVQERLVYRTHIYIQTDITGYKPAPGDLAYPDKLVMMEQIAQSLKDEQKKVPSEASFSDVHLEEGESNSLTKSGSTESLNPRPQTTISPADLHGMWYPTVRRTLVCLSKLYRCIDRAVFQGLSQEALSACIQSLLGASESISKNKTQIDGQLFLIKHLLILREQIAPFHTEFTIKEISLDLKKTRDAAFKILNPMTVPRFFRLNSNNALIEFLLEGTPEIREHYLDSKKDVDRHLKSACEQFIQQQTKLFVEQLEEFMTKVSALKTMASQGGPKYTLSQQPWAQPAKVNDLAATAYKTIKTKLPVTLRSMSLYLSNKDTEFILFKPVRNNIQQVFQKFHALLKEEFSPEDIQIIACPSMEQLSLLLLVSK
inactive: [1] -0.03 | [2] -0.015 | [3] 0.016 | [4] 0.033 | [5] 0.019

DNAH10 (UniProt Q8IVF4)
inactive: [1] 0.069 | [2] 0.014 | [3] 0.095 | [4] -0.081 | [5] -0.274

CPT1A (UniProt P50416)
inactive: [1] 0.042 | [2] 0.03 | [3] -0.004 | [4] 0.07 | [5] 0.011

CINP isoform 3 (UniProt Q9BW66)
inactive: [1] -0.016 | [2] -0.042 | [3] 0.039 | [4] -0.157 | [5] -0.145

DNAAF5 (UniProt Q86Y56)
Sequence of UniProt Q86Y56 (Q86Y56 whole entry, looked up): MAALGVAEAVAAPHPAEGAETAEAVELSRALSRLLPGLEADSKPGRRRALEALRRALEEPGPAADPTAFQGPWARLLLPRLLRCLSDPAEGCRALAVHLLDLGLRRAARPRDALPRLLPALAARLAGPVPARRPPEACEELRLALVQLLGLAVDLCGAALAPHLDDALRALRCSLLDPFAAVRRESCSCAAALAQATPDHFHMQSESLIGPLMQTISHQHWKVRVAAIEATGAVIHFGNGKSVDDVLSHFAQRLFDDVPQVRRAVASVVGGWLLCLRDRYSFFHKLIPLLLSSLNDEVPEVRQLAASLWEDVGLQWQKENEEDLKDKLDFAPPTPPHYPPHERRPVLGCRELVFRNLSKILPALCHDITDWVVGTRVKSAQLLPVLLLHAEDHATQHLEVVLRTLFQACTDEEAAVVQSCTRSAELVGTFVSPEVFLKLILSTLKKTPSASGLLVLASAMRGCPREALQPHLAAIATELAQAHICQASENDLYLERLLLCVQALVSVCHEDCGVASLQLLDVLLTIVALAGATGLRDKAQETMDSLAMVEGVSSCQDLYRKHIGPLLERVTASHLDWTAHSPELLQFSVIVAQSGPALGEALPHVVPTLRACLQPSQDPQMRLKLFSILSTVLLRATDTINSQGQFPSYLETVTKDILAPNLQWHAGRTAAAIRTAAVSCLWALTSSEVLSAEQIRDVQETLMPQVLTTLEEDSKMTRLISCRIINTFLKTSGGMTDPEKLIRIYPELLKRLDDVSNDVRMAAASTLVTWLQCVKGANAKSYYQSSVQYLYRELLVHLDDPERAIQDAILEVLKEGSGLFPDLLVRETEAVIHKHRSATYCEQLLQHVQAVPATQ
inactive: [1] -0.054 | [2] 0.038 | [3] -0.005 | [4] 0.016 | [5] 0.064

CUL1 (UniProt Q13616)
inactive: [1] 0.017 | [2] -0.027 | [3] -0.007 | [4] 0.016 | [5] -0.001

CSTB (UniProt P04080)
Sequence of UniProt P04080 (P04080 whole entry, looked up): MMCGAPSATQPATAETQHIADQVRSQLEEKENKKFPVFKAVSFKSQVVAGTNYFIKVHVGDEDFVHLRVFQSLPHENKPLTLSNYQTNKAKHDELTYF
inactive: [1] -0.031 | [2] -0.018 | [3] -0.032 | [4] -0.071 | [5] -0.146

COX20 isoform 2 (UniProt Q5RI15)
inactive: [1] 0.01 | [2] -0.047 | [3] -0.092 | [4] 0.001 | [5] 0.23

DNM2 (UniProt P50570)
inactive: [1] -0.01 | [2] 0.038 | [3] 0.035 | [4] 0.05 | [5] 0.057

CKAP5 (UniProt Q14008)
inactive: [1] -0.008 | [2] -0.019 | [3] 0.01 | [4] 0.014 | [5] 0.048

DHRS11 (UniProt Q6UWP2)
inactive: [1] -0.004 | [2] 0.012 | [3] 0.018 | [4] 0.013 | [5] 0.014

CSNK1G3 (UniProt Q9Y6M4)
inactive: [1] -0.041 | [2] 0.017 | [3] -0.013 | [4] 0.006 | [5] -0.03

CHEK1 (UniProt O14757)
inactive: [1] 0.025 | [2] 0.021 | [3] 0.006 | [4] -0.04 | [5] 0

COG2 (UniProt Q14746)
inactive: [1] -0.038 | [2] -0.034 | [3] 0.054 | [4] 0.001 | [5] 0.009

CLCN3 (UniProt P51790)
inactive: [1] 0.094 | [2] 0.014 | [3] 0.061 | [4] 0.063 | [5] 0.017

DLGAP5 (UniProt Q15398)
inactive: [1] 0.029 | [2] -0.006 | [3] 0.009 | [4] -0.036 | [5] -0.015
